A number with no mark means an inactive call. Inconclusive results are not listed. A call without a number means that no potency is given here. Calls of active or inactive are those of the source. Unless noted, the call rests on the fitted dose curve.
How the values were obtained:
[1] = Nuclear factor erythroid 2-related factor 2/antioxidant responsive element (Nrf2/ARE) small molecule agonists: qHTS cell viability counter screen in human keratinocytes (AID 1919968; active means well fitted curve in the direction sought with a large enough effect in the repeat runs; an effect the other way counts as inactive or inconclusive; further: nearly all actives have a fitted effect of over 55% in size; further: potency means the concentration at half of the fitted maximal effect)
In short: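 HaCaT ARE reporter line, 1,500 cells/well; 5 h settle, 37 C/5% CO2; cpd in DMSO pinned; 23 h exposure; CellTiter-Fluor, 1 h; fluorescence.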

[2] = Nuclear factor erythroid 2-related factor 2/antioxidant responsive element (Nrf2/ARE) small molecule agonists: luciferase reporter gene qHTS assay in human keratinocytes (AID 1919969); further: nearly all actives have a fitted effect of over 35% in size
[3] = target: Gonadotropin-releasing hormone receptor (Homo sapiens) (UniProt P30968); assay: Human gonadotropin-releasing hormone receptor (GnRHR) small molecule agonists, calcium flux assay in GnRHR-HEK293 cells (AID 1920063); further: nearly all actives have a fitted effect of over 35% in size
Chain of Gonadotropin-releasing hormone receptor (Homo sapiens) (P30968 whole entry, looked up): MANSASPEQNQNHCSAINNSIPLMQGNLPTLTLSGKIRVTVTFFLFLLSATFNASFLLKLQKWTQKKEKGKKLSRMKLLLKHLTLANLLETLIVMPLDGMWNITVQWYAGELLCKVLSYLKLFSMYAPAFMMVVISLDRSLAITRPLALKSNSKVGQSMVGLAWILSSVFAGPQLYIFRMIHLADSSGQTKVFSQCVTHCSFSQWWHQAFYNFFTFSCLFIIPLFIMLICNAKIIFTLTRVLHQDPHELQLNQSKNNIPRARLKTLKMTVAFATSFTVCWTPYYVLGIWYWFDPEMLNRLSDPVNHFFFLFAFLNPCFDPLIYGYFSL
In short: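 GnRHR-HEK293, 1500 cells/well, 18 h 37 C/5% CO2; Ca dye 1 h 37 C; cpd pinned (DMSO), agonist mode; kinetic FL 480/540, 3 min, 1 s reads; 15 conc, n=3.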

[4] = target: KiSS-1 receptor (Homo sapiens) (UniProt Q969F8); assay: Human kisspeptin (KISS1R) small molecule agonists, calcium flux assay in KISS1R-HEK293 cells (AID 1920064; active means well fitted curve in the direction sought with a large enough effect in the repeat runs; an effect the other way counts as inactive or inconclusive)
Chain of KiSS-1 receptor (Homo sapiens) (Q969F8 whole entry, looked up): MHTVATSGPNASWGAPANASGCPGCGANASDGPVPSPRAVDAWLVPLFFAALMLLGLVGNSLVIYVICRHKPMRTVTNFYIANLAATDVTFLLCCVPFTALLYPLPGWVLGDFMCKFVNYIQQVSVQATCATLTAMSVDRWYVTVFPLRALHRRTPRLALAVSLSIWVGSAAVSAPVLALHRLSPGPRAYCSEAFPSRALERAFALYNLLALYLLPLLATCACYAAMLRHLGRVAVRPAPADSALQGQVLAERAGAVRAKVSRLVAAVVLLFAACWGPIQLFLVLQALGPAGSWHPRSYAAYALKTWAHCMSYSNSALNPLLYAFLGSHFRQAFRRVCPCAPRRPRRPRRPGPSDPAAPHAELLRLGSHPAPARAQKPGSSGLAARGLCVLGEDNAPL
In short: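 Stable human KISS1R HEK293 line; 18 h plating, 37 C/5% CO2; calcium dye 1 h 37 C; compound pin transfer; kinetic fluorescence Ex/Em 480/540, 3 min.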

[5] = G protein-coupled receptor (GPCR) small molecule agonists, calcium flux assay: HEK293 wild type cell line counter screen (AID 1920065)
In short: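 Kinetic fluorescence at Ex/Em 480/540, recorded every second over 3 min, served as the read-out after compound addition. Each compound was tested at 15 concentrations in triplicate on cells pre-loaded with calcium dye for 1 h.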

[6] = p53 small molecule agonists, cell-based qHTS assay with human liver microsomes (AID 1963577);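 further: p53 response element beta-lactamase reporter cells with liver microsomes plus NADPH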
In short: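 Steps: plate p53RE-bla cells, incubate 5 h at 37 C; add compound in DMSO; add microsomes (0.5 mg/mL final) and NADPH (0.5 mg/mL final); incubate 16 h at 37 C; add LiveBLAzer, 2 h RT; read fluorescence.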

[7] = p53 small molecule agonists, cell-based qHTS assay with rat liver microsomes (AID 1963578)
In short: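 Metabolic activation is supplied by rat liver microsomes with NADPH (each 0.5 mg/mL final). p53RE-bla cells incubate with compound 16 h at 37 C; reporter activity is measured by LiveBLAzer fluorescence.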

[8] = p53 small molecule agonists, cell-based qHTS assay with human liver microsomes: qHTS cell viability counter screen (AID 1963579); further: nearly all actives have a fitted effect of over 45% in size
In short: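 After the 460/530 nm beta-lactamase read, CellTiter-Glo was added to the same wells and luminescence measured after 30 min at room temperature, giving viability of p53RE-bla cells treated 16 h with compounds plus microsomes and NADPH.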

[9] = p53 small molecule agonists, cell-based qHTS assay with rat liver microsomes: qHTS cell viability counter screen (AID 1963580); further: nearly all actives have a fitted effect of over 45% in size
In short: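 HCT-116 p53RE-bla, 4,000 cells/well, 5 h pre-incubation; cpd + rat liver microsomes 0.5 mg/mL + NADPH 0.5 mg/mL (final); 16 h, 37 C; CellTiter-Glo, 30 min RT; luminescence.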

[10] = p53 small molecule agonists, cell-based qHTS assay: qHTS cell viability counter screen (AID 1963581); further: nearly all actives have a fitted effect of over 45% in size
In short: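 HCT-116 p53RE-bla cells, 4,000/well, plated 5 h before compound pin transfer; 16 h at 37 C; bla substrate 2 h RT; then CellTiter-Glo, 30 min RT, luminescence.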

[11] = target: 5-hydroxytryptamine receptor 2A (Homo sapiens) (UniProt P28223); assay: 5-hydroxytryptamine receptor 2A (HTR2A) small molecule antagonists, cell-based qHTS assay (AID 1963586); further: nearly all actives have a fitted effect of over 45% in size; further: potency means the concentration at half of the fitted maximal effect
Chain of 5-hydroxytryptamine receptor 2A (Homo sapiens) (P28223 whole entry, looked up): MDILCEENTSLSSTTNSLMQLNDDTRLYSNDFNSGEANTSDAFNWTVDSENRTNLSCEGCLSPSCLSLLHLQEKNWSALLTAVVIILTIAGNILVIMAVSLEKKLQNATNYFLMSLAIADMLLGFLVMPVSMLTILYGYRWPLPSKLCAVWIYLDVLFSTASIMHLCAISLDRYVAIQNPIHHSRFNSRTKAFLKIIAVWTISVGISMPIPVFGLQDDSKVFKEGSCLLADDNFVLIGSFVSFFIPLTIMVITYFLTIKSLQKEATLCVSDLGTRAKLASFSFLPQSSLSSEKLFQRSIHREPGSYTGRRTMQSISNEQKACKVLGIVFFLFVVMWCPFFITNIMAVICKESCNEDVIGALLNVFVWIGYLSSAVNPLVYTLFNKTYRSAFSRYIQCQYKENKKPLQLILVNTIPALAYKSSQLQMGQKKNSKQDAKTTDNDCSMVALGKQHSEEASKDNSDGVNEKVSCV
In short: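 Antagonist-mode intracellular calcium assay: DOI (4 nM) added after 5 min compound pre-incubation at room temperature to dye-loaded HTR2A-CHO cells. Fluorescence followed for 3 min, sampled every second.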

[12] = target: Muscarinic acetylcholine receptor M1 (Homo sapiens) (UniProt P11229); assay: Cholinergic receptor muscarinic 1 (CHRM1) small molecule antagonists, cell-based qHTS assay (AID 1963588); further: nearly all actives have a fitted effect of over 40% in size
Chain of Muscarinic acetylcholine receptor M1 (Homo sapiens) (P11229 whole entry, looked up): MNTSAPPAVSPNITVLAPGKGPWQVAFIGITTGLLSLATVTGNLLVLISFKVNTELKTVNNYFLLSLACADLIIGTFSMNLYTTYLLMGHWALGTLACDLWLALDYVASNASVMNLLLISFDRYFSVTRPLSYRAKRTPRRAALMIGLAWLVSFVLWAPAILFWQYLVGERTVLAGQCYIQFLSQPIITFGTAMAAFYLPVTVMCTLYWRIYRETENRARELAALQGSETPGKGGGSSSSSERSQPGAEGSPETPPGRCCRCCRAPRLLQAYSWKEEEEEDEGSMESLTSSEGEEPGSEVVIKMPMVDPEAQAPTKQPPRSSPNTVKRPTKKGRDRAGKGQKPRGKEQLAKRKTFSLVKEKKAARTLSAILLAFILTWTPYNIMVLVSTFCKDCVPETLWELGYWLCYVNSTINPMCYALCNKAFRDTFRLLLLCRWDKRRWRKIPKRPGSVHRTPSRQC
In short: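 CHRM1-CHO calcium-flux assay, antagonist mode. Cells were seeded 18 h, dye-loaded 1 h at 37 C and given compound for 5 min at RT, then acetylcholine was added at 50nM. FDSS fluorescence was read 3 min; 15 concentrations, three runs.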

[13] = target: Muscarinic acetylcholine receptor M1 (Homo sapiens) (UniProt P11229); assay: Cholinergic receptor muscarinic 1 (CHRM1) small molecule agonists, cell-based qHTS assay (AID 1963589); further: nearly all actives have a fitted effect of over 35% in size
In short: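 Human M1 in stable CHO line; 18 h plating, 1 h dye load 37 C; cpd added (agonist mode); Ca2+ fluorescence kinetic read, 1 s intervals; 15 conc, 3 runs.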

[14] = cAMP Responsive Elements (CRE) small molecule agonists, cell-based qHTS assay (AID 1963590)
In short: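 HEK 293T CRE-bla, 2,000 cells/well, 18 h preincubation 37 C/5% CO2; cpds (DMSO) pinned, 3 h; LiveBLAzer B/G FRET substrate, 2 h RT.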

[15] = cAMP Responsive Elements (CRE) small molecule antagonists, cell-based qHTS assay (AID 1963591; active means well fitted inhibition curve with a large enough effect in the signal ratio in the repeat runs, not every such curve was filed as active; the % refers to the signal ratio)
In short: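 Beta-lactamase reporter read by FRET substrate (LiveBLAzer B/G) after 2 h at room temperature. CRE-bla HEK293T cells had received compound plus 0.25 uM (final) NKH477 for 3 h at 37 °C.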

[16] = target: Beta-2 adrenergic receptor (Homo sapiens) (UniProt P07550); assay: Adrenergic beta2 receptor (ADRB2) small molecule antagonists, cell-based qHTS assay (AID 1963592); further: series mostly up to about 92 µM; nearly all actives have a fitted effect of over 50% in size
Chain of Beta-2 adrenergic receptor (Homo sapiens) (P07550 whole entry, looked up): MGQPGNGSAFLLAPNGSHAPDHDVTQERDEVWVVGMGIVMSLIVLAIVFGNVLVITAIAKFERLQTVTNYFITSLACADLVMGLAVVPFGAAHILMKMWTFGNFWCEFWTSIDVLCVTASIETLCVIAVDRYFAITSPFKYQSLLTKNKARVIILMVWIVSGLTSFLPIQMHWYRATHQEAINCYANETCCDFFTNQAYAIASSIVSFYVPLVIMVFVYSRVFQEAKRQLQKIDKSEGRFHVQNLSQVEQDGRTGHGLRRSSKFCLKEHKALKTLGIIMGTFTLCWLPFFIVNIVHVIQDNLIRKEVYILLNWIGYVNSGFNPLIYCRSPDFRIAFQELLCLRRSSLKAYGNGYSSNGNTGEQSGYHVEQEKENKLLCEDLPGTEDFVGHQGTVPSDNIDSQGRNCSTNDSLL
In short: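 Cells (CHO, stable ADRB2 overexpression) incubated 18-20hr at 37C; compounds added from DMSO; agonist mix (1nM isoproterenol, 100uM IBMX, 25uM Ro-20-1724) added; 0.5hr RT; d2-cAMP and anti-cAMP-cryptate added; 1hr RT; 665/615 nm read.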

[17] = target: D(2) dopamine receptor (Homo sapiens) (UniProt P14416); assay: Dopamine D2 receptor (DRD2) small molecule antagonists, cell-based qHTS assay (AID 1963595; active means well fitted inhibition curve with a large enough effect in the signal ratio in the repeat runs, with a control signal flat; the % refers to the signal ratio; further: potency means the concentration at half of the fitted maximal effect)
Chain of D(2) dopamine receptor (Homo sapiens) (P14416 whole entry, looked up): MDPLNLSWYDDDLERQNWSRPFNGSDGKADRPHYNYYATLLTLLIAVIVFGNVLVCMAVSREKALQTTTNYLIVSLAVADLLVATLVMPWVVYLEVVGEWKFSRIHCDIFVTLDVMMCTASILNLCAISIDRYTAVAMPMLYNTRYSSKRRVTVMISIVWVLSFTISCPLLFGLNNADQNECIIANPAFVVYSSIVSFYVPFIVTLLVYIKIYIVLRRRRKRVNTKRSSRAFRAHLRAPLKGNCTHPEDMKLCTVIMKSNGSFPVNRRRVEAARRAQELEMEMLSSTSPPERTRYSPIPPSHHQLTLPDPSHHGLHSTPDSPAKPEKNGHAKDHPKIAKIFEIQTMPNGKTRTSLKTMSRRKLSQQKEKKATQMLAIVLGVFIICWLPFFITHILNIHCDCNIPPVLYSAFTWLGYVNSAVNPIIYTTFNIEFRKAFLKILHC
In short: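 HTRF cAMP read-out at 665 and 620 nm emission (340 nm excitation). Antagonist mode: compounds were tested against 12 nM quinpirole in DRD2-HEK293 cells, with 200 nM NKH477 raising cAMP and 0.1 mM Ro20-1724 blocking its breakdown.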

[18] = target: 5-hydroxytryptamine receptor 2A (Homo sapiens) (UniProt P28223); assay: 5-hydroxytryptamine receptor 2A (HTR2A) small molecule agonists, cell-based qHTS assay (AID 1963587); further: nearly all actives have a fitted effect of over 30% in size
In short: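 Kinetic calcium-flux fluorescence (2 min, 1 sec intervals) after compound addition in agonist mode. HTR2A-CHO cells were cultured 18 h, then dye-loaded 1 h at 37 C.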

[19] = target: D(2) dopamine receptor (Homo sapiens) (UniProt P14416); assay: Dopamine D2 receptor (DRD2) small molecule agonists, cell-based qHTS assay (AID 1963594); further: nearly all actives have a fitted effect of over 35% in size
In short: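 cAMP accumulation in DRD2-HEK293 cells measured by HTRF after 1 h detection; compounds added 10 min before NKH477 (200nM […]) forskolin-analogue stimulation, 30 min at room temperature, with Ro20-1724 present at 0.1 mM final.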

Structure (SMILES)	Potency [1]	Potency [2]	Potency [3]	outcome [4]	outcome [5]	Potency [6]	Potency [7]	Potency [8]	Potency [9]	Potency [10]	Potency [11]	Potency [12]	Potency [13]	Potency [14]	Potency [15]	Potency [16]	Potency [17]	Potency [18]	Potency [19]
CCOC(=N)CC(=O)OCC	inactive	inactive	inactive	inactive	inactive	inactive	inactive	inactive	inactive	inactive	inactive	inactive	inactive	inactive	inactive	inactive	inactive		
C/C=C(/C(=C/C)c1ccc(OC(C)=O)cc1)c1ccc(OC(C)=O)cc1	inactive	inactive	inactive	inactive	inactive	inactive	inactive	inactive	inactive	inactive		inactive	inactive	inactive		inactive	inactive	inactive	inactive
CCN(CCC#N)c1ccc(N=Nc2ccc([N+](=O)[O-])cc2)cc1	inactive	inactive	inactive	inactive	inactive	inactive	inactive	inactive	inactive	inactive	inactive		inactive	inactive	inactive	inactive	inactive		inactive
CC1=CC(=O)CC(C)(C)C1(O)/C=C/C(C)=C\C(=O)O (stereo not drawn)	inactive	inactive	inactive	inactive	inactive	inactive	inactive	inactive	inactive	inactive	inactive	inactive	inactive	inactive		inactive	inactive		inactive
O=C(CCCCCCCCc1cccnc1)N1CCC(C=C(c2ccccc2)c2ccccc2)CC1	15.4 µM (active)	inactive	inactive	inactive	inactive	inactive	inactive	inactive	inactive	inactive	inactive		inactive		inactive		inactive	inactive	inactive
CCCC1CCCC(=O)O1 (stereo not drawn)	inactive	inactive	inactive	inactive	inactive	inactive	inactive	inactive	inactive	inactive	inactive	inactive				inactive	inactive	inactive	inactive
CN(C)CCC=C1c2ccccc2C=Cc2ccccc21	inactive	inactive	inactive	inactive	inactive	inactive	inactive	inactive	inactive	inactive	0.818 µM (active)			inactive	inactive		33.5 µM (active)	inactive	inactive
C/C(=C\C(C)CC(C)CC(C)C)C1CC(=O)OC1=O (stereo not drawn)	inactive	inactive	inactive	inactive	inactive	inactive	inactive	inactive	inactive	inactive	inactive	inactive		inactive		inactive	inactive	inactive	inactive
